# Giardia killer = kills Giardia lamblia. actives 0.15% (n = 340,000). activity change, % at 7.66 µM, hits read low. Giardia lamblia trophozoite viability; in the data active means activity change below about -80%; inconclusive means between about -30% and that limit;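 further: parasites exposed to compound for two days anaerobically before the ATP read; on the % scale 0 is the no-effect control and ±100 the full control effect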
#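 ATP-content bioluminescence gauges trophozoite survival. Cells (100/well) receive compound and incubate anaerobically for 48 hrs at 37 deg C; detection reagent follows for 15-30 min at room temperature.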
# ELG1 DNA repair = ELG1-dependent DNA repair inhibition; HEK293T ELG1-luciferase reporter, luminescence, 16 h; DNA damage induced by 5-fluorouridine; Potency, µM (series often up to 46.1 µM), for the others: top-dose activity change, negative = inhibition, hits mostly inhibitors; actives 2.3% (n = 330,000); AID 504467; active means well fitted curve in the direction sought with a large enough effect; inconclusive means small, poorly fitted or top-dose-only effect, or another doubt; inactive means no such curve, though single readings can be large; an effect the other way counts as inactive or inconclusive; further: potency means the concentration at half of the fitted maximal effect; on the % scale 0 is the no-effect control and ±100 the full control effect; nearly all actives have a fitted effect of over 55% in size
#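 Luminescence from the luciferase reporter, measured 30 min after ONE-Glo reagent at room temperature, was the read-out. Beforehand, 2,000 cells per well were exposed for 16 hr at 37 °C to 5-fluorouridine together with compound or vehicle.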
# Sfp inh = Sfp phosphopantetheinyl transferase inhibition | Q9F4F7 | Biochemical Sfp PPTase activity, qHTS | Potency, µM, without a hit: largest response in the series, negative = inhibition, hits mostly inhibitors | actives 3.5% (n = 310,000) | AID 1490; active means well fitted curve in the direction sought with a large enough effect; inconclusive means small, poorly fitted or top-dose-only effect, or another doubt; inactive means no such curve, though single readings can be large; an effect the other way counts as inactive or inconclusive;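 further: the enzyme is Sfp with the accession as filed and its product quenches rhodamine fluorescence; potency means the concentration at half of the fitted maximal effect; 0% = enzyme reaction without inhibitor and -100% = no enzyme wells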
#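 Compounds were incubated with enzyme (final 15 nM) for 15 min at room temperature before substrate addition started the reaction. Fluorescence at 525 nm excitation, 598 nm emission was recorded immediately and after 30 minutes.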
# FBPA coupling cs = coupling enzyme interference in Giardia aldolase counter-screen | actives 0.67% (n = 290,000) | AID 2472 | activity change, negative = inhibition, % at 58.2 µM, hits read low | coupling enzyme system counterscreen, AmpLite Red fluorescence; in the data active means activity change below about -30%; further: on the % scale 0 is the no-effect control and ±100 the full control effect
#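 Compounds tested against the coupling enzymes alone at 57.5 uM final; readout was AmpLite Red fluorescence (525/598 nm) after 20 min at RT.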
# CASP1 redox cat = inhibits human caspase-1 in catalase buffer, redox counter-screen | shares compounds with FBPA coupling cs | caspase-1 Ac-WEHD-AFC fluorescence rate, catalase buffer | Potency, µM (highest dose often 57.5 µM), for the others: at the top dose activity change, negative = inhibition, most hits filed as inhibitors | 30 tested, under 10 active | AID 888
# CASP1 inh CRC = confirmation of allosteric or competitive inhibitors of human caspase-1 | purified caspase-1, fluorogenic substrate cleavage | actives 20% (n = 60) | AID 896 | shares compounds with FBPA coupling cs | Potency, µM (top dose mostly 57.5 µM), for the others: at the top dose activity change, negative = inhibition, most hits filed as inhibitors
# Casp7 confirm = blocks human caspase-7 activity in concentration-response; shares compounds with FBPA coupling cs; recombinant caspase-7, fluorogenic substrate cleavage; Potency, µM (doses to about 57.5 µM), for inactives: top-dose activity change, negative = inhibition, usual class: inhibitors; 60 tested, under 10 active; AID 897; active means well fitted inhibition curve with a large enough effect in the main read-out, with a control signal flat, not every such curve was filed as active; inconclusive means small, poorly fitted or top-dose-only effect, or a change in a side signal; inactive means no such curve, though single readings can be large or run the other way
# CASP7 redox cys = caspase-7 inhibition with cysteine present. Potency, µM (highest dose often 57.5 µM), without a hit: at the highest dose activity change, negative = inhibition, usual class: inhibitors. AID 908. caspase-7 enzyme with cysteine, fluorogenic substrate, redox counterscreen. shares compounds with FBPA coupling cs. 60 tested, under 10 active
# Casp7 catalase = counter-screen for redox active caspase-7 inhibitors: catalase buffer; Potency, µM (top dose mostly 57.5 µM), for the others: at the highest dose activity, negative = inhibition, most hits filed as inhibitors; Caspase-7 Ac-DEVD-AFC fluorescence rate, catalase buffer; shares compounds with FBPA coupling cs; 30 tested, under 10 active
# CASP1 redox cys = caspase-1 inhibition with cysteine present. Potency, µM (top dose mostly 57.5 µM), inactives show top-dose activity change, negative = inhibition, actives largely listed as inhibitors. recombinant caspase-1, fluorogenic substrate, cysteine buffer. shares compounds with FBPA coupling cs. 60 tested, under 10 active
# Starred values were filed as active, the others as inactive; ? = inconclusive; nt = not tested or not shown. Most compounds without a hit are left out; they make up all but 5.5% or so of the library. Unless noted, the call rests on the fitted dose curve; in most records, active means well fitted inhibition curve with a large enough effect in the main read-out, with a control signal flat; inconclusive means small, poorly fitted or top-dose-only effect, or a change in a side signal; inactive means no such curve, though single readings can be large or run the other way.
SMILES,Giardia killer,ELG1 DNA repair,Sfp inh,FBPA coupling cs,CASP1 redox cat,CASP1 inh CRC,Casp7 confirm,CASP7 redox cys,Casp7 catalase,CASP1 redox cys
C[C@H](CCC(=O)O)[C@H]1CC[C@H]2[C@H]3C(C[C@H](O)[C@]12C)[C@@]1(C)CC[C@@H](O)C[C@H]1C[C@H]3O (some centres not stated),nt,nt,-2%,3,nt,nt,nt,nt,nt,nt
Cc1ccc(NC(=O)N2CCC(c3nc4c(nnn4Cc4cccc(Cl)c4)c(=O)[nH]3)CC2)cc1,-17,-21%,?,1,nt,-10%,?,?,nt,3%
Cc1ccsc1C=Nc1ccc(O)cc1,-5,0%,?,-50*,-1%,-11%,-3%,-1%,-6%,3%
O=c1cnnc(SCCc2ccccc2)[nH]1,-6,4%,35%,11,4%,-6%,-2%,-6%,2%,5%
O=C(c1ccccc1)c1cc2ccccc2oc1=O,?,?,8%,0,nt,nt,nt,nt,nt,nt
O=C(CN(c1ccccc1)S(=O)(=O)c1ccccc1[N+](=O)[O-])N1CCCC1,0,20%,15%,2,nt,nt,nt,nt,nt,nt
CCOC(=O)c1csc(N/N=C2\CCc3ccccc32)n1,30,9%,-15%,0,nt,nt,nt,nt,nt,nt
C=C(C)c1cccc(C(C)(C)NC(=O)Nc2ccc(OC)nc2)c1,33,1%,8%,-3,nt,nt,nt,nt,nt,nt
CCOc1cc(/C=C2/C(=O)ON=C2C)ccc1OCc1ccccc1,3,27%,-22%,5,nt,nt,nt,nt,nt,nt
Cc1cc(O)c(-c2n[nH]c3c2C(c2cccc(O)c2)N(Cc2cccnc2)C3=O)cc1Cl (configuration not stated),1,?,-7%,3,nt,-7%,-25%,-30%,nt,15%
COc1cc(N[C@@H](C)CCCN)c2ncccc2c1,nt,nt,2%,-33*,nt,-42%,-20%,-7%,nt,-5%
O=C1Cc2ccccc2C(=O)N1CCc1ccccc1,-9,11%,-4%,-47*,nt,6.3µM*,10µM*,-3%,nt,-1%
CN1CCCN([C@@H](c2ccccc2)c2ccc(Cl)cc2)CC1,nt,nt,5%,0,nt,nt,nt,nt,nt,nt
O=C(COC(=O)c1cc(-c2ccco2)nc2ccccc12)NCc1ccc2c(c1)OCO2,5,-10%,-17%,2,?,?,?,-12%,-21%,?
COc1ccc(CC(=O)N[C@@H](C)C(=O)N2CCC3(CC2)NCCc2[nH]cnc23)cc1,27,-3%,11%,nt,nt,nt,nt,nt,nt,nt
Cc1ccc(S(=O)(=O)N(C)C)cc1NC(=O)CCCNC(=O)c1ccc(Cl)cc1,-3,1%,10%,-1,nt,nt,nt,nt,nt,nt
O=C(c1csnn1)N1CCC2(CCN(Cc3cc(C(F)(F)F)cc(C(F)(F)F)c3)CC2)CC1,nt,nt,7%,-1,nt,nt,nt,nt,nt,nt
CCOC(=O)c1c(-c2ccc(C)cc2)csc1NC(=O)C1CCCO1 (configuration not stated),9,?,-14%,0,nt,nt,nt,nt,nt,nt
CCC(C)NC(=O)c1ccc(CNS(=O)(=O)c2ccc3c(c2)C(C)(C)C(=O)N3C)cc1 (configuration not stated),-13,17%,25%,0,nt,nt,nt,nt,nt,nt
CCCCn1c(=O)[nH]c(=O)c2c1nc(-c1ccc3ccccc3c1)n2CC,4,?,9%,-3,nt,nt,nt,nt,nt,nt
COc1ccc(S(=O)(=O)N2CCN(C)CC2)cc1C(=O)Nc1ccccc1,-3,6%,7%,3,nt,nt,nt,nt,nt,nt
Cc1ccc(N2C(=O)[C@@H]3[C@H](C2=O)C2c4ccccc4C=CN2[C@@H]3C(=O)c2ccco2)cc1 (some centres not stated),7,11%,-23%,-41*,nt,25µM*,-94%,-7%,nt,?
COc1ccc2c(c1)Cc1sc(NC(=O)c3cccs3)nc1-2,-3,?,25µM*,-35*,?,-48%,-12%,-13%,-12%,-54%
COc1cc(S(C)=O)ccc1-c1nc2ncccc2[nH]1 (configuration not stated),-1,23%,25%,-2,nt,nt,nt,nt,nt,nt
COc1cccc(C(=O)CC(=O)C(=O)Nc2cc(OC)c(OC)c(OC)c2)c1,nt,6%,-12%,2,nt,nt,nt,nt,nt,nt
SMILES,Giardia killer,ELG1 DNA repair,Sfp inh,FBPA coupling cs,CASP1 redox cat,CASP1 inh CRC,Casp7 confirm,CASP7 redox cys,Casp7 catalase,CASP1 redox cys
O=C(c1ccc(Cl)c(Cl)c1)N(Cc1ccco1)c1ccc(O)cc1,-9,-18%,-4%,6,-10%,-3%,?,?,32µM*,8%
COc1cc2c(Cc3c4c5c(cc(OC)c(OC)c5c5c(OC)c(OC)ccc35)CCN4C)c3c4c(cc(OC)c(OC)c4c2cc1OC)CCN3C,nt,nt,-27%,-33*,nt,?,-43%,-8%,nt,?
Cc1ccc(N2C(=O)[C@@H]3[C@H](C2=O)C2c4ccccc4C=CN2[C@@H]3C(=O)c2ccco2)c(C)c1 (some centres not stated),-4,-6%,?,-42*,32µM*,25µM*,?,-6%,-29%,-17%
COc1ccc(N(CC(=O)NCc2ccco2)S(=O)(=O)c2ccc(C)cc2)cc1OC,3,14%,0%,-1,nt,nt,nt,nt,nt,nt
CN(C(=O)c1ccc(NC(=O)Cc2ccc(NC(=O)C3CCCN(C(=O)C4CCC4)C3)cc2)cc1)C1CCCC1 (configuration not stated),3,nt,nt,nt,nt,nt,nt,nt,nt,nt
CCCCCCC(=O)N1CCC(c2nc3c(nnn3Cc3ccccc3Cl)c(=O)[nH]2)CC1,22,?,?,-3,nt,-14%,4µM*,5µM*,nt,2%
O=C(CN1CCc2ccccc2C1)Nc1ccccc1Cl,11,4%,5%,2,nt,nt,nt,nt,nt,nt

# Screening data deposited in PubChem BioAssay by National Center for Advancing Translational Sciences (NCATS).
